Compounds without any hit were thinned out: in the full panel of roughly 83,000, 20% have a hit.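 Activity criterion: percent growth below 10, measured after cells in 96-well plates were exposed to a single compound concentration for 48 hours.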 A number with no mark means an inactive call. Active and inactive are the calls of the source.
Experiments:
Assay in all cases: NCI-60 one-dose screen, 48 h (100 = growth as untreated, 0 = no growth, -100 = all killed)
NCI-H23 lung = settings: 10 µM unless noted
NCI-H226 lung = settings: 10 µM unless noted
NCI-H322M lung = settings: 10 µM unless noted
HOP-62 NSCLC = settings: 10 µM unless noted
NCI-H460 lung = settings: 10 µM unless noted
NCI-H522 lung = settings: 10 µM unless noted
A549/ATCC NSCLC = settings: 10 µM unless noted
786-0 renal = settings: 10 µM unless noted
COLO 205 colon = settings: 10 µM unless noted
DU-145 prostate = settings: 10 µM unless noted
MALME-3M melanoma = settings: 10 µM unless noted
MDA-MB-231 breast = settings: 10 µM unless noted
RXF 393 renal = settings: 10 µM unless noted
SF-268 CNS = settings: 10 µM unless noted
SF-295 CNS = settings: 10 µM unless noted
SF-539 CNS = settings: 10 µM unless noted
UACC-257 melanoma = settings: 10 µM
M14 melanoma = settings: 10 µM unless noted
K-562 leukemia = settings: 10 µM unless noted
HOP-92 NSCLC = settings: 10 µM unless noted

Structure (SMILES) | growth (NCI-H23 lung) | growth (NCI-H226 lung) | growth (NCI-H322M lung) | growth (HOP-62 NSCLC) | growth (NCI-H460 lung) | growth (NCI-H522 lung) | growth (A549/ATCC NSCLC) | growth (786-0 renal) | growth (COLO 205 colon) | growth (DU-145 prostate) | growth (MALME-3M melanoma) | growth (MDA-MB-231 breast) | growth (RXF 393 renal) | growth (SF-268 CNS) | growth (SF-295 CNS) | growth (SF-539 CNS) | growth (UACC-257 melanoma) | growth (M14 melanoma) | growth (K-562 leukemia) | growth (HOP-92 NSCLC)
CS(=O)(=O)c1nccc(-c2c(-c3ccc(F)c(OCc4ccc(F)cc4)c3)nc3sccn23)n1 | 99.2% | 83.7% | -78.2% (active) | 68.3% | 10.3% | 53.9% | 104% | 95.1% | 109% | -96.4% (active) | 111% | 79.9% | 84.2% | 96.1% | 96.9% | 90.1% | -56.9% (active) | 81.3% | – | –
CCOC(=O)C1=C(C)Nc2nc3ccccc3n2C1c1cccc(Br)c1 (stereo not given) | 86.7% | 102% | 97.6% | 74.3% | 89.2% | 37.1% | – | 93.5% | 81.6% | 93.3% | 51.9% | 79% | 99.7% | 94.7% | 60.7% | 85.8% | 87.1% | 63.4% | 29.9% | –
Cc1cc(O)c2c(c1)C(=O)C(c1c(C)cc3c(c1O)C(=O)C=CC3=O)=CC2=O | 89.9% | 97.7% | 110% | 98.6% | 109% | -36.9% (active) | 98.6% | 37.4% | -19.3% (active) | 72.8% | -15.2% (active) | 62.8% | 20.2% | 96.8% | 107% | 108% | – | 93.1% | 15.4% | –
COc1ccc(-c2ccnc3c(C#N)c(Nc4ccccc4)nn23)cc1OC | 93% | 62.6% | 91.2% | 86.5% | 92.8% | 81.4% | 85.4% | 85.7% | 97.1% | 93.9% | 110% | 64.2% | 15.8% | 86.4% | 93.2% | 78.8% | 104% | 117% | 93.6% | –
C=CCn1c(SCC(=O)Nc2cccc(C(=O)/C=C/c3ccccc3Cl)c2)nc2ccccc2c1=O | 94.7% | 91.8% | 92% | 108% | 93% | 84.8% | 86.2% | 88% | 113% | 93.7% | 96.9% | 93.8% | 94.3% | 88.4% | 93.8% | 86.6% | 107% | 87.5% | – | –
Cc1cccc(NC(c2cc3cccc4ccc5cccc2c5c43)c2nnnn2C(C)(C)C)c1C (stereo not given) | 82.2% | 31.9% | 86.4% | 86.5% | 93.4% | 77.3% | 92.7% | 97.6% | 102% | 104% | 92.9% | 78.6% | – | 91.1% | 87.2% | 86.5% | 94% | 94.4% | 96.6% | –
C=CCn1c(SCC(=O)Nc2cccc(C(=O)/C=C/c3cc(OC)c(OC)c(OC)c3)c2)nc2ccccc2c1=O | 24.4% | 75.8% | 67.1% | 45.8% | 16.8% | 39.2% | – | 43.7% | 108% | 13.7% | 71% | 29.5% | 17.1% | 70.3% | 83.5% | 21.1% | 80.9% | 63% | – | 48.4%
C/C(=C(/c1ccc(O)cc1)c1ccc(OCCN2CCCCCC2)cc1)c1ccccc1 | 45.5% | 75.7% | 67% | 65.8% | 19.2% | 65.6% | – | 35.5% | -86.5% (active) | 74.3% | 2.85% (active) | 43.1% | 26% | 71.3% | 44% | 10.7% | -27% (active) | -3.91% (active) | – | 45%
Cc1ccc(S(=O)(=O)N/N=C/c2cn(-c3ccc(F)cc3)nc2-c2ccc(S(C)(=O)=O)cc2)cc1 | 104% | 102% | 106% | 101% | 108% | 95.3% | 101% | 100% | 107% | 114% | 71% | 104% | 117% | 104% | 103% | 97.7% | 99.3% | – | 102% | –
Nc1nc(-c2cccc([N+](=O)[O-])c2)c(N=Nc2ccccc2[N+](=O)[O-])s1 | 3.8% (active) | 4.17% (active) | 76.7% | -36.1% (active) | 39.5% | 26.4% | 36.1% | -66.4% (active) | 93.7% | 37.4% | 53.9% | -54.1% (active) | -67.7% (active) | 19.6% | 26.6% | -73.3% (active) | 103% | 50.7% | 50.8% | –
C=C(C)[C@@H]1CC[C@]2(C)[C@H](CC=C3[C@@H]4CC(C)(C)CC[C@]4(C(=O)NCC#CCN4CCN(C)CC4)CC[C@]32C)[C@@]1(C)CCC#N | 79.4% | 86.7% | 85.8% | 81.3% | 10.7% | 78.3% | – | 52.3% | 86.6% | 63.4% | 34.6% | 47.8% | 53.7% | 65.4% | 70.5% | 87.7% | 91.3% | -63.7% (active) | -7.15% (active) | –
COc1ccc(/C=N/Nc2nc(Nc3ccccc3)nc(Nc3ccc(S(N)(=O)=O)cc3)n2)cc1 | 70.3% | 73.2% | 84.6% | 80.4% | 55.2% | 82.5% | 87.1% | 73.7% | 76.9% | 65.3% | 81.3% | 67.2% | 22.9% | 90.9% | 70.4% | 48% | 96.4% | 74.9% | 49.4% | –
O=S(=O)(Nc1ccc(C2CC2)cc1)c1ccc(-c2cnc(C3CC3)o2)cc1 | 73.9% | 74.9% | 92.3% | 62.2% | 73.2% | 59.6% | 62.2% | 88.5% | 88.9% | 88.5% | 66.6% | 72.5% | 74.6% | 78% | 49.4% | 62.9% | 79.8% | 53.6% | 15.7% | –
COc1ccc(/C(C)=C(\c2ccc(Cl)cc2)c2ccc(OCCN)cc2)cc1 | 82.2% | 92% | 79.3% | 106% | 60.8% | 102% | – | 81.7% | 32.6% | 87.2% | 83% | 67.1% | 68.3% | 89.4% | 103% | 90% | 94.7% | 81.4% | – | 61.6%
C=C(C)[C@@H]1CC[C@]2(C(=O)NCCCN(CCC#N)CCC#N)CC[C@]3(C)[C@H](CC[C@@H]4[C@@]5(C)CCC(=O)C(C)(C)[C@@H]5CC[C@]43C)[C@@H]12 | 93.6% | 94% | 103% | 97.9% | 101% | 91.6% | 97.3% | 101% | 109% | 109% | 102% | 99.4% | 92.9% | 99.2% | 97.1% | 99.7% | 105% | 101% | 88.4% | –

Reference: PubChem BioAssay (NCI)
